Here are results for 31 molecules from PubChem BioAssay (NCATS).

Each structure is given as a SMILES string. Inconclusive results are not listed. Calls of active or inactive are those of the source. Calls come from the whole dose curve; as a rule, active = well fitted activation curve with a large enough effect in the signal ratio, with a control signal flat (not every such curve was filed as active); inconclusive = small, poorly fitted or top-dose-only effect, or effect the other way, or a change in a side signal; inactive = flat fitted curve, though single readings scatter; the % refers to the signal ratio.
Potency is the fitted concentration of half-maximal effect.

The nature of this assay: qHTS Assay for Identification of Small Molecule Agonists for Hypoxia Response Element Signaling Pathway (AID 914). For activation: % of control where 0% means no effect. The settings on record: ME-180 (cervical carcinoma) HRE-bla reporter, beta-lactamase ratio, CoCl2, 17 h; activation: hits give high values. Summed up:
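HRE-bla ME-180 cells with beta-lactamase reporter under hypoxia response element, compounds with EC50 CoCl2 for 17 hours at 37 C. CCF4 substrate, 460nm/530nm emission ratio gave %Activity; AC50 from titration series.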
Background: qHTS replaces the single test concentration by a dilution series.
As to `CCCN(CCC)c1nc2ccccc2nc1C(C#N)C(=O)OC(C)COC` (stereo unspecified), the activation was -6.34% (inactive).

Regarding `CCc1nc(N2CCCC2)c(C#N)c2c1CCCC2`, the activation is -12% (inactive).

Turning to `CCCCCNC(=O)c1c(N)n(/N=C/c2ccco2)c2nc3ccccc3nc12`, the Potency was 7.94 µM (active).

Take `COc1ccc(C2=CC(c3ccc(C)cc3)n3nnnc3N2)cc1` (stereo unspecified): the Potency is 10 µM (active).

Consider `COc1cccc(/C(O)=C2/C(=O)C(=O)N(CCCN(C)C)C2c2cccc(Cl)c2)c1` (stereo unspecified), for which the activation was 9.88% (inactive).

Regarding `COC(=O)c1[nH]c2cc(OC)ccc2c1NC(=O)CCN1CCCC(C)(C)C1`, the activation is 10.2% (inactive).

Regarding `C[N+](C)(C)CCN(Cc1cccs1)c1ccccn1`, the activation is 3.56% (inactive).

Turning to `Cc1cccn2c(=O)c(/C=C(\C#N)S(=O)(=O)c3ccccc3)c(N3CCN(C)CC3)nc12`, the activation was -11.6% (inactive).

With `CCOCCSc1nc2c(c(=O)[nH]c(=O)n2C)n1CCCc1ccccc1`, the activation was 6% (inactive).

On to `COc1nc(N(C)S(=O)(=O)c2ccc(C)cc2)nc(C)c1Cl`, for which the activation is -6.79% (inactive).

Take `CCOC(=O)c1sc2c(c1C)c(=O)c(C(=O)OCC)cn2CC`: the activation was 16.2% (inactive).

As for `CCC(=O)Nc1c(C#N)c2nc3ccccc3nc2n1C1CCCCC1`, the Potency is 10 µM (active).

In the case of `CCCCCCc1cc2cc(-c3nnc(-c4ccccc4O)o3)c(=O)oc2cc1O`, the Potency was 3.16 µM (active).

As to `Cc1ccc(S(=O)(=O)c2cc3c(=O)n4ccccc4nc3n(C)c2=N)cc1`, the Potency was 7.94 µM (active).

For `CC(CN1CCN(C)CC1)OC(=O)c1ccc(Cl)cc1Cl` (stereo unspecified), the activation was -4.39% (inactive).

Take `CCc1ccc(-c2cn3nc(C)c(C)nc3n2)cc1`: the Potency was 10 µM (active).

For `COCCCNC(=O)c1c(N)n(/N=C/c2cccnc2)c2nc3ccccc3nc12`, the Potency is 10 µM (active).

Take `CC12CN3CC(C)(CN(C1)C3c1ccc(Br)cc1O)C2` (stereo unspecified): the activation was -25.5% (inactive).

In the case of `C[N+](C)(C)[C@@H](C1=CCCC1=O)c1ccccc1`, the activation is -1.62% (inactive).

With `CC1(C)CCN(Cc2ccccc2)C1CC#N` (stereo unspecified), the activation was 7.94% (inactive).

Take `Cc1ccc(CNC(=O)c2cc3c(=O)n4ccccc4nc3n(Cc3ccco3)c2=N)cc1`: the Potency was 5.01 µM (active).

In the case of `CNc1oc(-c2ccccc2Cl)nc1C#N`, the activation is 10.7% (inactive).

Consider `N#CC1=C(N)OC2=C(C(=O)CCC2)[C@]12C(=O)N(CC(N)=O)c1ccccc12`, for which the activation was -22.1% (inactive).

Take `c1ccc2c(c1)NC(c1ccncc1)n1c-2nc2ccccc21` (stereo unspecified): the activation is 15.3% (inactive).

As for `Cc1nc(Sc2cccn2C)c(C(F)(F)F)c(=O)[nH]1`, the activation is 6.77% (inactive).

In the case of `CCC1(C)Cc2c(sc3c2c(=O)n(C)c2nnc(SCc4ccc5c(c4)OCO5)n32)CO1` (stereo unspecified), the activation is -18.9% (inactive).

Consider `CCN1CCN(c2nc3c(C)cccn3c(=O)c2/C=C(\C#N)S(=O)(=O)c2ccccc2)CC1`, for which the activation was 5.25% (inactive).

As to `Cc1ccccc1C(=O)c1ccc2c(c1)n(C)c(=O)n2C`, the activation was -17.8% (inactive).

Consider `N=c1c(C(=O)NCc2ccccc2)cc2c(=O)n3ccccc3nc2n1Cc1ccco1`, for which the Potency was 6.31 µM (active).

On to `CCc1cc(=O)oc2c(CN3CCCC3)c(O)c(Cl)cc12`, for which the Potency is 7.94 µM (active).

In the case of `O=C(c1ccc(=O)oc1)N1CCOCC1`, the activation was 5.28% (inactive).
